Over roughly 39,000 sequences, “fluorescence intensity (a.u.)” has its median near 4,300; the highest 2% begin near 39,000. The list comes from a sample in which the highest values are over-represented; it also holds similar and randomly drawn sequences.

The assay deals with T1, OsSMF1 (Oryza sativa, UniProt Q6ZLB0 1-436).
T1 sequence: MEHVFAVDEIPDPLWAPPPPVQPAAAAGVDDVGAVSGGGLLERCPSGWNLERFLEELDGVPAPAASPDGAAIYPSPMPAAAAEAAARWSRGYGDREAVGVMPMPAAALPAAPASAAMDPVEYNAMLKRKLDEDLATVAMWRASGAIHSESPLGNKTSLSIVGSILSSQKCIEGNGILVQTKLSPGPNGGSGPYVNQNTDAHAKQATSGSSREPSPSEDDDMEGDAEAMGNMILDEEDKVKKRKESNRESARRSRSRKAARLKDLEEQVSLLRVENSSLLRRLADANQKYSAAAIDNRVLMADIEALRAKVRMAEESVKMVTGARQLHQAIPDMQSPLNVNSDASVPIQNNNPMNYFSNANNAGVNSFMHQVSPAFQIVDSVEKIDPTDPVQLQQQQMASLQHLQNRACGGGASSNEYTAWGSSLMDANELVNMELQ
The experiment in a line: protein-binding microarray (RPBM); PBS, 2% BSA, 51.3 ng/ul salmon testes DNA, 50 uM zinc acetate, 200 nM TF, 25 C, 1 h; high values mean tight binding. As to conditions: protein: recombinant; tags: N-terminal polyhistidine and DsRed monomer fusion (pET32a); chain copies: 2; label: CyDye5-dUTP incorporated in the synthesized complementary strand; 3' TTTTT single-stranded linker to array surface; dsDNA, one strand shown. In a few lines: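 Binding signal is defined as the fluorescence intensity of each feature in arbitrary units, read on an Axon 4000B scanner. Transcription factors with N-terminal polyhistidine and DsRed fusions came from E. coli BL21-CodonPlus and were purified on Ni–NTA. They were incubated at 200 nM for 1 h at 25 °C on a custom Agilent array that had been made double-stranded with Cy5-dUTP, with 50 µM zinc acetate present, and the array was washed.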
Take “TGACATAGAGAGTGATCACAAGCGAAATATTTATTCGGAACGGAGTCACCTAGTGCAG”: the binding signal was 48300 fluorescence intensity (a.u.). As to “GGAGAAACAATATTCGTCATACATTTTGAACCAGATCAAGCGGAGTCACCTAGTGCAG”, the binding signal is 31700 fluorescence intensity (a.u.).

As to “GGCCAGGATGATCGAGCACTTGGTTGTGACACAGAGGGTGCGGAGTCACCTAGTGCAG”, the binding signal was 3220 fluorescence intensity (a.u.). Turning to “ATTTGGTATGACTTGGCTTCAAACCAAGATGGTCCGGAGTCGGAGTCACCTAGTGCAG”, the binding signal was 5390 fluorescence intensity (a.u.). As for “CCCACATCGCTCCGCGTCATTAGATTTAGCACTTTATCTTCGGAGTCACCTAGTGCAG”, the binding signal is 5240 fluorescence intensity (a.u.). As to “CGCCATGTGTCAACTGGCATGGCCGTGCGCTGGCACACACCGGAGTCACCTAGTGCAG”, the binding signal was 5160 fluorescence intensity (a.u.). For “CATGTTCGTGCGCCGTCACTACAGGCACCTCGCTGTCAACCGGAGTCACCTAGTGCAG”, the binding signal is 40100 fluorescence intensity (a.u.).

As for “TGCGCCGTCTGCGTCAGCGTGCCTCGTCGCAGTCGCAGGCCGGAGTCACCTAGTGCAG”, the binding signal is 6400 fluorescence intensity (a.u.). For the sequence “AGTTCAAGAAAACTTTATATTCAAACAAGAAAATTGGGGCCGGAGTCACCTAGTGCAG”, the binding signal is 40900 fluorescence intensity (a.u.). The result for “TACTATAGACTAGCAAATGCCAAATGACAAATTGCCAAGTCGGAGTCACCTAGTGCAG” reads 15800 fluorescence intensity (a.u.); that for “GAGTTGTGCAGCCAAGTCAGCTGCACATGGGGAACAAGCGCGGAGTCACCTAGTGCAG”, 6520 fluorescence intensity (a.u.); that for “TCAGTAGTTGCTTCTCGCAACGTCACAGGCTTTAGATGCACGGAGTCACCTAGTGCAG”, 44200 fluorescence intensity (a.u.).

Regarding “GGATGGACGTGTGGGGCCTCGCCGTCAGCATTTGCTCCTTCGGAGTCACCTAGTGCAG”, the binding signal is 4560 fluorescence intensity (a.u.).

“TCCCCTCGCGGCGAACGCGCGCGCGCAACGAGAAGCCAAGCGGAGTCACCTAGTGCAG”: the binding signal was 3200 fluorescence intensity (a.u.). Consider “CTCACTGACGTAGGTTTATTGTACCTATTCTAATTAAGGCCGGAGTCACCTAGTGCAG”, for which the binding signal is 39400 fluorescence intensity (a.u.). The result for “GACTTGTCCATGCATGCATGCATGACTTGTGTTCAGCCACCGGAGTCACCTAGTGCAG” reads 3700 fluorescence intensity (a.u.); that for “TTTCAATTATTTAGGTATTAACATTAACTACTTTACTAACCGGAGTCACCTAGTGCAG”, 14800 fluorescence intensity (a.u.); that for “GCGTACGGCTGCCTAATGCAGAGCCTGACGTGGCGAGCTGCGGAGTCACCTAGTGCAG”, 17400 fluorescence intensity (a.u.). On to “GGAAATAGTAAATAGCTACTACCAAGCCATAAGCTTACTACGGAGTCACCTAGTGCAG”, for which the binding signal is 17900 fluorescence intensity (a.u.). Turning to “TTACGATCACCGAAAAGTGGTAGCGTACGTGTTGAGTGTGCGGAGTCACCTAGTGCAG”, the binding signal was 4140 fluorescence intensity (a.u.). For “ACCGGCTCACTTATGCGCGCGCGGCGCTGAGGTGGCCGCACGGAGTCACCTAGTGCAG”, the binding signal is 5200 fluorescence intensity (a.u.). With “CTCGCGTCGCCACGCAACTTAATTAATTTAGCCCCTAATTCGGAGTCACCTAGTGCAG”, the binding signal was 3640 fluorescence intensity (a.u.). The value for “ATGCTAGAAAGTCTTATAACCTGAAACGGAGGTAGTAGGACGGAGTCACCTAGTGCAG” was 65000 fluorescence intensity (a.u.). Regarding “GGATCAAATTGCCACATATGCGCCACGTTAATGCCACATCCGGAGTCACCTAGTGCAG”, the binding signal is 8660 fluorescence intensity (a.u.). The value for “TTCCAGTCCACCGTGGCGGTGGCGCGTCAGCTTTCCAGCCCGGAGTCACCTAGTGCAG” was 12000 fluorescence intensity (a.u.); that for “GGCTGCGGCGCTGTCCCTCCGTCTGCGTGATCCGACAACCCGGAGTCACCTAGTGCAG” was 3800 fluorescence intensity (a.u.).

Regarding “GGATATGTATAACAATGTGGGTCAGCAATATTGAACTATGCGGAGTCACCTAGTGCAG”, the binding signal is 3650 fluorescence intensity (a.u.). The value for “TCGAAGAAGCCCTTTATTTCTCTTTTCGATACTCACACAACGGAGTCACCTAGTGCAG” was 3260 fluorescence intensity (a.u.); that for “AGATCGACACGTTAGTCTACACACCTATGCGTGCCTATGCCGGAGTCACCTAGTGCAG” was 3580 fluorescence intensity (a.u.). The value for “CTCATTTGAACACATGTACACTACTAATCCTCGTTCTGGACGGAGTCACCTAGTGCAG” was 39200 fluorescence intensity (a.u.); that for “GTTACGACAAGTGCCACAAACCAGCAGAAGCAAAGGTAGACGGAGTCACCTAGTGCAG” was 47900 fluorescence intensity (a.u.); that for “CGGAGGGATTCGATTTGGAAGGAATTGGATTCGGAGTTGACGGAGTCACCTAGTGCAG” was 33200 fluorescence intensity (a.u.).

As to “CGCCGTCGACACGTGGGGCCCCTCCTCCCGCCGCCGCCGCCGGAGTCACCTAGTGCAG”, the binding signal is 9020 fluorescence intensity (a.u.). The result for “GGGATAGCAGGACACGTGTGTATAGCTGCTGCGCCTGCCTCGGAGTCACCTAGTGCAG” reads 9260 fluorescence intensity (a.u.); that for “TAAGTGGACCTATAGGTGCACACGTGGGGAGAGGGGCGTGCGGAGTCACCTAGTGCAG”, 5690 fluorescence intensity (a.u.); that for “TGATTGTGACACTAGCACGACGCACTTTCCTCTATATACACGGAGTCACCTAGTGCAG”, 3630 fluorescence intensity (a.u.). On to “ACGCAGTCACGCAGACCACAGGGCGATGCAGCGGACCGACCGGAGTCACCTAGTGCAG”, for which the binding signal was 40900 fluorescence intensity (a.u.). The result for “CATGCAGTCAATAGTGTGACTGTAACTTAAACGGTCACACCGGAGTCACCTAGTGCAG” reads 3750 fluorescence intensity (a.u.); that for “TACATTATATTCAATTCTAACTTTCGGAAATATTATATAGCGGAGTCACCTAGTGCAG”, 26900 fluorescence intensity (a.u.).

As to “GGGATGGCCAGATTGGAACTCAGCAGACTCGCTGATGACTCGGAGTCACCTAGTGCAG”, the binding signal is 3800 fluorescence intensity (a.u.).

For the sequence “TTGTCCCTATAATAATATGTCACTCAAAATTGCTAATAAACGGAGTCACCTAGTGCAG”, the binding signal is 3400 fluorescence intensity (a.u.). As for “GATGTACTCGAGTATCTTCCCCTTCCTAGTTCCTTCCCTTCGGAGTCACCTAGTGCAG”, the binding signal is 13900 fluorescence intensity (a.u.).

Values taken from PMC7819943, “Rice protein-binding microarrays: a tool to detect cis-acting elements near promoter regions in rice”.
